# Assay outcomes from PubChem.
# SUMO Mot1 rescue: blocks SUMOylation pathway, rescuing yeast Mot1-301 growth | S. cerevisiae Mot1-301 growth rescue, ATP luminescence, 38.5C; percent above DMSO median, 100 means doubled | growth rescue, % at 18.8 µM | 320,000 compounds, 1% hits;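 active = every valid replicate shows activation above 250% relative to neutral control wells; inactive = the rest, any valid replicate at or below 250%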;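 note: OY570 slx delta 5 strain wells were the positive control but not used for scaling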
# tim23-1 inh: tim23-1 yeast growth inhibition; inhibition, % at 20 µM; S. cerevisiae tim23-1 growth, BacTiter-Glo luminescence, 24 h; AID 463212; 330,000 compounds, 1.3% hits;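 active = growth inhibition of the mutant yeast at or above 50%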;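 note: temperature-sensitive mutant grown at 25 °C; plate controls were DMSO-treated mutant yeast for no effect and medium wells lacking yeast for full effect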
# tim10-1 inh: growth inhibitors of tim10-1 mutant yeast. inhibition, % at 20 µM. S. cerevisiae tim10-1 ts strain growth, BacTiter-Glo, 24 h. 330,000 compounds, 2.2% hits;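 active = inhibition of at least 40%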;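 note: mutant grown at 25 °C; 0% = DMSO wells with yeast and 100% = wells holding no yeast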
# PfHsp90 yeast 2: inhibits growth of yeast expressing Plasmodium falciparum Hsp90. 310,000 compounds, 0.32% hits. S. cerevisiae expressing PfHsp90, BacTiter-Glo ATP, 48 h; yeast lacking PDR1 and PDR3 efflux regulators. inhibition, % at 9.4 µM;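 active = every replicate shows inhibition above about 80%, whatever the replicate mean, limit read from the data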;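 note: 0% = DMSO neutral controls and 100% = 20 µM radicicol positive controls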
# TIM10 inh: TIM10 yeast growth inhibition. S. cerevisiae TIM10 strain growth, BacTiter-Glo luminescence, 24 h. 330,000 compounds, 1.4% hits. inhibition, % at 10 µM;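 active = inhibition of 40% or more at the single tested concentration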;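 note: wild-type TIM10 isogenic control strain grown at permissive 25 °C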
# TIM10 conf: confirmation of TIM10 yeast growth inhibitors; 4,600 compounds, 63% hits; S. cerevisiae tim10 strain growth, BacTiter-Glo luminescence, 24 h; shares compounds with TIM10 inh; AID 463215; inhibition, % at 10 µM;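 active = inhibition of yeast growth at or above a set limit in either of two replicates at 10 µM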;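 note: this counterscreen used the strain with wild-type TIM10; 0% = yeast with DMSO and 100% = medium wells lacking yeast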
# tim23-1 confirm: tim23-1 yeast growth inhibition, confirmed; inhibition, % at 20 µM; S. cerevisiae tim23-1 growth, BacTiter-Glo luminescence, 24 h; shares compounds with tim23-1 inh; 4,400 compounds, 83% hits;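 active = inhibition above about 39% in either of two replicate wells at 20 µM, limit read from the data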;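 note: temperature-sensitive tim23-1 mutant grown at 25 °C; 0% = DMSO wells with yeast and 100% = medium wells without yeast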
# Starred values were filed as active, the others as inactive; nt = no result given; ! = not active in a repeat. Shown are actives, neighbours in structure and some others; about 4.4% of the full set was active somewhere.
SMILES,SUMO Mot1 rescue,tim23-1 inh,tim10-1 inh,PfHsp90 yeast 2,TIM10 inh,TIM10 conf,tim23-1 confirm
O=S(=O)(c1ccc2ccccc2c1)N1CCN(c2ccc(O)cc2)CC1,28.4,57.8*,30.5,-15.4,44.0*,44.0*,48.0*
CCn1c(C)c(C)c2cc(C(=O)Nc3cccc(Cl)c3)ccc21,-3.1,52.4*,20.0,-10.7,40.6*,51.5*,57.0*
C=CCn1c(SCC(=O)NC2CC2)nnc1C1CC1,-2.2,8.7,-6.9,-14.1,0.3,nt,nt
Cc1ccc(N=Nc2ccc(O)cc2)c(Br)c1,-20.3,66.2*,-31.8,115.6*,51.7*,71.4*,-2.0
Cc1ccc2c(c1)C(=O)C(=O)N2Cc1ccc(C(F)(F)F)cc1,63.6,81.9*,29.9,149.8*,41.3*,58.1*,31.9*
Nc1ccc(C(=O)OCc2nc3cc4ccccc4cc3[nH]2)cc1,12.8,-9.1,-38.0,-40.5,-28.1,nt,nt
Oc1cccc(Nc2nc(-c3ccccc3)nc3ccccc23)c1,12.2,82.5*,21.0,-9.2,58.7*,55.5*,53.6*
Cc1cccc(C)c1OCC(=O)Nc1ccc(NC(=O)c2ccco2)cc1,21.8,7.0,-2.2,nt,6.6,nt,nt
O=C(Nc1ccc2nn(-c3ccccc3)nc2c1)c1cccs1,5.1,54.2*,29.8,-11.1,53.3*,53.8*,65.1*
Cc1cccc(OCc2n[nH]c(=S)n2C2CCCCC2)c1,334.4,18.0,-30.9,-40.2,4.8,nt,nt
Nc1nonc1-n1nnc(C(=O)N/N=C/c2ccccc2F)c1CN1CCOCC1,-1.6,11.6,10.8,5.0,-1.3,nt,nt
COc1ccc(-c2cc(C(=O)Nc3ccc(C(N)=O)cc3)c3ccccc3n2)cc1,8.3,11.5,15.5,2.4,1.1,nt,nt
O=C(COc1c(Br)cc(Br)c2cccnc12)N1CCCCC1,10.3,31.8,33.8,-27.8,-9.6,nt,nt
COC(=O)/C(=C(/F)Sc1cc(C)c(O)c(C)c1)C(F)(F)F,-12.1,53.6*,32.3,-29.0,42.4*,29.9,51.9*
CC(=O)c1ccc(N2CCN(C(=O)/C=C/c3ccc4ccccc4n3)CC2)cc1,262.8,50.3*,23.6,0.8,63.9*,75.8*,39.6*
O=C(Nc1cccc2nsnc12)c1cccs1,56.6,61.1*!,15.9,-23.5,68.5*!,58.4*,76.0*
CCCCOc1ccc(-c2csc(N)n2)cc1[N+](=O)[O-],120.8,53.2*,22.9,12.1,42.7*,-1.6,62.7*
CCN1CCc2c(sc(NC(=O)c3ccc(S(=O)(=O)N(CC)c4ccccc4)cc3)c2C(N)=O)C1,-6.4,-12.2,-2.8,-20.4,-19.0,nt,nt
CCOC(=O)C1(N(CC)CC)Sc2cc(C)ccc2NC1=O (stereo unspecified),126.6,34.5,28.5,nt,30.3,nt,nt
COCc1cc(CN2CCCC(C(=O)Nc3cccc(-n4cnnn4)c3)C2)ccc1OC (stereo unspecified),-9.6,-6.9,-0.4,nt,-5.0,nt,nt
O=C(CSc1nc(O)cc(=O)n1C1CCCC1)Nc1cccc(Cl)c1Cl,7.2,19.5,18.5,23.4,12.7,nt,nt
Cc1nn(-c2ccccc2Cl)c(Cl)c1/C=N/Nc1nc2ccccc2s1,-27.6,12.0,6.3,-12.9,8.8,nt,nt
CCCSc1nc2c(cnn2-c2ccc(C)cc2)c(=O)[nH]1,26.0,9.1,14.3,-5.9,-12.7,nt,nt
CC1CCN(C(=O)CCCl)c2ccccc21 (stereo unspecified),nt,nt,nt,-2.0,nt,nt,nt
O=C(CCOc1ccccc1)Nc1ccnn1C1CCN(Cc2ccccc2)CC1,0.7,3.4,-9.1,5.3,0.0,nt,nt
SMILES,SUMO Mot1 rescue,tim23-1 inh,tim10-1 inh,PfHsp90 yeast 2,TIM10 inh,TIM10 conf,tim23-1 confirm
Cc1c(C(=O)Oc2cccc3cccnc23)oc2ccccc12,-1.6,64.6*,36.3,-0.8,53.5*,40.5*,58.3*
COc1ccccc1NC(=O)Cn1nc(Cc2cccnc2)c2ccccc2c1=O,-1.8,2.2,3.7,1.4,-20.3,nt,nt
O=C(NC(=S)NC1CCCCCC1)c1cncc(Br)c1,17.2,50.7*,34.3,0.6,44.1*,-1.0,42.2*
CCOC(=O)CSC1=NC(=O)/C(=C\c2ccc(Cl)cc2)S1,50.7,71.2*,37.8,64.2,49.5*,58.2*,44.9*
O=C(/C=C/c1ccccn1)c1cc(Cl)cc(Cl)c1O,-22.4,63.0*,37.2,-4.2,61.2*,53.2*,24.0
NC(=O)c1ncc(C(F)(F)F)cc1Oc1cccc(F)c1,17.1,-4.4,-8.1,nt,-21.8,nt,nt
O=C1N=C(N2CCCCC2)SC1=C1CCCCC1,-3.1,19.8,-5.8,43.6,-1.3,nt,nt
CN1/C(=C\C(=O)c2cccs2)Sc2ccccc21,-21.6,59.0*,38.4,33.7,62.8*,60.3*,80.3*
O=C(Cc1cccc(NC(=O)C2CCN(C(=O)CCc3ccccc3)CC2)c1)Nc1cccc(C(=O)N2CCCC2)c1,-0.2,5.5,6.1,12.1,-5.8,nt,nt
Cc1ccc(C(=O)Nc2cccc(Oc3ccccc3)c2)o1,nt,57.6*,20.1,9.9,49.5*,56.1*,76.7*
O=C(Nc1ccccc1)OCCN1CCOCC1,nt,nt,nt,18.9,nt,nt,nt
O=c1c(-c2ccc3c(c2)OCCO3)coc2cc(O)cc(O)c12,-23.7,56.2*,35.2,17.9,41.0*,36.2*,49.1*
CC(=O)Nc1sc2c(c1C(c1ccc(Cl)cc1)N1CCOCC1)CCCC2 (stereo unspecified),195.4,50.5*,29.2,32.4,41.2*,-53.3,55.1*
COc1ccc(-c2cc(=O)c3ccccc3s2)cc1,-11.3,51.6*,28.7,11.3,41.8*,44.5*,54.0*
O=C(c1cc(-c2ccccc2Cl)nc2ccccc12)N1CCN(c2ccccc2O)CC1,-1.4,40.2,22.9,nt,20.2,nt,nt
O=[N+]([O-])c1cc(C(F)(F)F)ccc1NCCNC(=S)Nc1ccc(Cl)cc1,25.1,80.5*,-32.2,-23.0,56.0*,50.4*,-14.6
O=C(NC(=S)NCc1ccccc1Cl)c1cccs1,21.8,67.3*,15.9,2.0,46.1*,51.2*,52.0*
O=C(COC(=O)c1ccccc1C(=O)c1ccc(Cl)cc1)NCc1ccccc1,0.7,15.0,34.8,-5.0,33.3,nt,nt
CCCOC(=O)Oc1ccc2c(=O)c(Oc3cc(C)cc(C)c3)coc2c1,30.0,50.8*,37.7,4.4,46.6*,41.2*,52.8*
CN(C(=O)COC(=O)c1cc2ccccc2cc1O)c1ccccc1,29.5,61.5*,25.3,23.3,40.4*,46.6*,48.4*
O=C(/C=C/c1ccccc1O)c1ccc(Cl)cc1,50.4,55.9*,34.0,14.0,42.2*,38.7*,58.0*
COc1cccc(N/N=C/c2cccc(Br)c2O)c1,3.4,58.0*,23.0,-7.3,56.5*,35.5*,69.0*
COCCCNC(=S)N/N=C/c1cccc(OC)c1O,-4.0,26.6,19.4,nt,31.1,nt,nt
Cc1ccc(OCc2cc(C(=O)N3CCC(C(O)C(C)C)CC3)no2)cc1C (stereo unspecified),-4.0,37.3,27.9,-53.2,28.6,nt,nt
COc1cc(NC(=O)C2CCN(c3cnccn3)CC2)cc(OC)c1OC,-15.2,2.1,-5.0,2.7,10.7,nt,nt
